The results in this text go back to PubChem BioAssay AID686978 (National Center for Advancing Translational Sciences (NCATS), 2013).

Several values for one entry are separate records, joined by “and”; a condition that tells them apart may be missing. Identical values can stand only once. Out of some 420,000 compounds screened, about 64,000 (15%) were called active. About 27% were inconclusive and are not listed. Calls follow the shape of the dose curve; as a rule, active = well fitted inhibition curve with a large enough effect; inconclusive = small, poorly fitted or top-dose-only effect; inactive = flat fitted curve, though single readings scatter. Not all results are given here. A call without a number means that no potency is given here.
Potency is read from the fitted curve at half-maximal effect.

This test can be described thus: qHTS for Inhibitors of human tyrosyl-DNA phosphodiesterase 1 (TDP1): qHTS in cells in absence of CPT. Also: nearly all actives have a fitted effect of over 55% in size. The note with it: DT40 Tdp1-/- hTDP1 cells, no CPT, ATP luminescence, 48 h; activity change, negative = growth inhibition: at 46.2 µM (top of the series). In short, it runs like this:
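Chicken DT40 Tdp1-/- cells complemented with human TDP1, screened without camptothecin (DMSO vehicle only), 400 cells/well. Compounds pin-transferred, cells incubated at 37 °C for at least 48 hr. Growth read as ATP-dependent luminescence (CellTiter-Glo, 30 min at RT).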
Background: In qHTS, concentration-response curves come from the screen itself.
As to `CCOc1ccc(C(C)NC(=O)CN2C(=O)NC3(CCCCC3)C2=O)cc1OCC` (stereo not given), the Potency result is “inactive”.
The same measure for `Cc1cc(=O)oc2ccc(OCC(=O)O)cc12`: “inactive”; for `CCCC(=O)N1CCC(CCC(=O)NC2CC2)CC1`: “inactive”.
The same measure for `CC(NC(=O)Nc1ccc2c(c1)OCO2)c1ccncc1` (stereo not given): “inactive”; for `CC(CCc1ccccc1)NC(=O)c1ccc(Br)o1` (stereo not given): “inactive”.
The same measure for `CCOc1cccc2cc(C(=O)OCC(=O)Nc3c(C)cccc3CC)c(=O)oc12`: “inactive”.
As to `CCn1nc(C(=O)NNC(=O)C2CSC3(C)CCC(=O)N23)c2ccccc2c1=O` (stereo not given), the Potency result was “inactive”.
For the molecule `COCCNC(=S)N(CCc1c(C)[nH]c2ccc(C)cc12)Cc1cccnc1`, the Potency entry is “inactive”.
The same measure for `COCC(C)N=CC1=C(O)CC(C)(C)CC1=O` (stereo not given): “inactive”; for `CCc1ccccc1NS(=O)(=O)c1ccc2nc(-c3ccccc3)[nH]c2c1`: 9.2 µM (active); for `O=C(Cc1ncc(C(F)(F)F)cc1Cl)Nc1cccc(Br)c1`: “inactive”.
As for `CCc1cccc(NC(=O)CCC(=O)O)c1`, the Potency entry is “inactive”.
The same measure for `Cc1ccc(CC2C(=O)N(c3ccc(F)cc3)C(=O)C2C)cc1` (stereo not given): “inactive”; for `Cc1c(C)n2c(SCC(=O)N3CCCC3)nnc2[nH]c1=O`: “inactive”.
The entry for `COCC1CCN(C(=O)CCc2nnc(C3(c4ccc(Cl)cc4)CCC3)o2)C1` (stereo not given) is “inactive”; for `CCOc1ccc(-c2nonc2NC(=O)c2oc3ccc(C)cc3c2C)cc1OCC` it is “inactive”.
The entry for `COc1ccc(OCC(O)CNC(=O)Nc2ccc(Cl)cc2)cc1` (stereo not given) is “inactive”; for `O=C(COC(=O)c1ccco1)Nc1ccc(Cl)cn1` it is “inactive”; for `C=CC1C(OC2OC(CO)C(O)C(O)C2O)OC=C(C(=O)OC)C1CC1CC(=O)CC(CC(=O)CCc2ccc(O)cc2)O1` (stereo not given) it is “inactive”.
On to `Cn1cc(-c2ccccc2)cc(C#N)c1=O`, for which the Potency entry is “inactive”.
The same measure for `COc1ccc(C(=O)Nc2cc(C)ccc2NC(=O)COc2ccccc2)cc1`: “inactive”; for `COc1cccc(C(=O)Nc2cccnc2)c1OC`: “inactive”; for `C=CCNC(=O)c1ccc2c3n(nc2c1)-c1ccc(C)cc1CO3`: 18.4 µM (active).
On to `COc1ccc(Br)cc1C1CC(=O)Nc2c1c(C)nn2-c1nc(C)cc(C)n1` (stereo not given), for which the Potency is 18.4 µM (active).
The entry for `COc1ccc(OC)c(C(=O)c2ccc(C(=O)O)cc2)c1` is “inactive”.
As to `CC(CN1CCC(n2nccc2NC(=O)C2CCCC2)CC1)c1ccccc1` (stereo not given), the Potency result was “inactive”.
The same measure for `O=C(O)CCCCCCCCCC[n+]1ccccc1`: “inactive”.
For the molecule `CCCCN1C(=O)CCC(C(=O)O)C1c1ccc(OC)cc1` (stereo not given), the Potency entry was “inactive”.
The same measure for `CCC(=O)c1ccc(N2CCN(C(=O)c3cc([N+](=O)[O-])ccc3F)CC2)c(F)c1`: 16.4 µM (active).
`COc1ccc(C2=NOC3(CC(=O)N(c4ccc(C)cc4)C3=O)C2)cc1` (stereo not given): the Potency result is “inactive”.
Take `COc1cccc(OC)c1C(=O)Nc1c(C(=O)N2CCN(c3ccccn3)CC2)oc2ccccc12`: the Potency is 25.9 µM (active).
The entry for `CC(C)=CCC/C(C)=C/CC/C(C)=C/CC/C(C)=C/CO` is “inactive”; for `Cc1cccc(CS(=O)(=O)c2ncc(Cl)c(C(=O)Nc3ccc(F)cc3)n2)c1` it is 1.84 µM (active).
On to `Cc1ccc(NC(=O)CCC(=O)N/N=C/c2ccco2)c(C)c1`, for which the Potency entry is “inactive”.
The same measure for `CCCc1cc(=O)[nH]c(SCC(=O)N2C(C)CCCC2C)n1` (stereo not given): “inactive”; for `CCCOn1c(-n2nc(C)cc2C)nc2ccccc2c1=O`: “inactive”.
Take `O=C(CNC(=O)c1cccs1)N/N=C/c1cccc(Br)c1`: the Potency result was “inactive”.
The entry for `CCN(C(=O)Cn1c(=O)nc(-c2ccccc2)c2cc(Cl)ccc21)c1cccc(C)c1` is “inactive”; for `CC(C)NC(=O)Nc1ccc2c(c1)C(=O)N([C@H](C)CO)C[C@H](C)[C@@H](CN(C)Cc1ccc(C(F)(F)F)cc1)OCCCC[C@@H](C)O2` it is “inactive”.
The same measure for `Cc1ccc2nc(S(=O)(=O)O)[nH]c2c1`: “inactive”; for `O=C(CSc1nnc(-c2cccnc2)n1Cc1ccco1)c1ccc(Cl)cc1`: 25.9 µM (active); for `COc1ccc(-c2csc(NC(=O)c3ccc(N4C(=O)CCC4=O)cc3)n2)cc1OC`: “inactive”.
Consider `C=CC[n+]1c(-c2ccc(C)cc2)csc1NNC(=O)Nc1ccccc1`, for which the Potency is 9.2 µM (active).
The same measure for `CC(Sc1nc(-c2ccccc2)cc(C(F)(F)F)n1)C(=O)Nc1ccc2c(c1)OCO2` (stereo not given): “inactive”; for `COc1ccc(C(=O)OCc2cc(=O)n3ccsc3n2)cc1F`: “inactive”.
The entry for `COc1ccc(-c2nc(CS(=O)CC(=O)NCc3ccccc3)c(C)o2)cc1OC` (stereo not given) is “inactive”; for `CCOc1ccccc1NC(=O)Cn1nnc(C(=O)NCc2cccs2)c1N` it is 130 nM (active) and 51.7 nM (active).
Consider `S=C(Nc1ccc(Br)cc1Cl)NC1CCN(Cc2ccccc2)CC1`, for which the Potency was 7.31 µM (active).
The entry for `O=C(COC(=O)COc1cc(Cl)c(Cl)cc1Cl)NC1CC1` is “inactive”.
With `O=C1OC(c2ccc(Cl)cc2)=N/C1=C\c1cccnc1`, the Potency is 16.4 µM (active).
As for `O=C(Nc1ccc(N2CCCC2=O)cc1)c1cncc(Br)c1`, the Potency result was “inactive”.
`O=C1NC2(CCCCCC2)C(=O)N1CCS(=O)(=O)Oc1ccccc1`: the Potency entry was “inactive”.
The entry for `Cc1noc(C)c1-c1nc(CSc2ccc(Cl)cc2)no1` is “inactive”; for `CC(C)c1ccc(Cc2nnc(NCCCO)[nH]c2=O)cc1` it is “inactive”; for `CCOC(=O)/C(C#N)=C/c1ccc(OCC(=O)Nc2ccccc2)c(OC)c1` it is “inactive”.
The same measure for `O=C(O[C@H]1[C@H](Cc2ccccc2)NS(=O)(=O)[C@H]2C[C@@H]3C=C[C@]12O3)c1ccc([N+](=O)[O-])cc1`: “inactive”; for `CCc1ccccc1NC(=O)c1ccc(F)c(S(=O)(=O)NC2CCCCCC2)c1`: “inactive”.
The figure for `COc1ccccc1C1=Nc2cccc3cccc(c23)N1` is 5.17 µM (active); for `CC(C)(C)C(=O)CCN1C(=O)C2(OCCO2)c2ccccc21` it is “inactive”; for `COc1cccc(N(CC(=O)NCCSc2ccccn2)S(C)(=O)=O)c1` it is “inactive”.
For the molecule `CN1CCC(=O)N([C@H](CO)Cc2ccccc2)CC1`, the Potency entry was “inactive”.
The same measure for `CCOc1ccc(/C=N\NC(=O)c2c(C)nc3cc(C)ccn23)cc1`: “inactive”; for `CCn1c(SCC(=O)NC2=NCCS2)nnc1C(C)NC(=O)c1ccccc1F` (stereo not given): “inactive”.
The same measure for `COC(=O)C1=C(C(=O)OC)[C@@H]2N(C)c3ccccc3[C@@]23C[C@@H](C(=O)OC)N(C(C)=O)C3=N1`: “inactive”; for `O=S(=O)(c1ccc(Br)cc1)c1nc(-c2ccccc2)oc1NCc1cccnc1`: “inactive”.
The same measure for `COc1ccc(OC)c(C(C)NC(=S)Nc2ccc(S(=O)(=O)Nc3ncccn3)cc2)c1` (stereo not given): “inactive”.
Turning to `CCCCn1c(N)c(N(CCC(C)C)C(=O)c2ccc([N+](=O)[O-])o2)c(=O)[nH]c1=O`, the Potency result was “inactive”.
The entry for `O=C(NCC1Cc2cc(F)cc(-c3cnccn3)c2O1)C1COc2ccccc2O1` (stereo not given) is “inactive”.
The entry for `Cc1ccccc1NC(=O)NNC(=O)OC(C)(C)C` is “inactive”.
The entry for `CCOc1ccc(-n2c(SC(C)C(=O)OC)nc3c(c2=O)SCC3)cc1` (stereo not given) is “inactive”; for `CCCCn1nnnc1C(c1cccc(OC)c1OC)N1CCN(C/C=C/c2ccccc2)CC1` (stereo not given) it is 20.6 µM (active); for `O=C(CCN1C(=O)c2ccccc2C1=O)NCCCn1ccnc1` it is “inactive”.
Regarding `O=[N+]([O-])c1ccc(N2CCN(c3ccc(F)cc3)CC2)cn1`, the Potency result was “inactive”.
Turning to `CC(C)C(c1nnnn1C1CCCCC1)N1CCN(C(=O)c2ccco2)CC1` (stereo not given), the Potency entry was “inactive”.
Turning to `CC(C)(CNCC(O)c1ccccc1)N1CCOCC1` (stereo not given), the Potency result was “inactive”.
The entry for `CN(C(=O)CC1C(=O)NCCN1Cc1ccc2ccccc2c1)C1CCOCC1` (stereo not given) is “inactive”; for `COc1ccc(Br)cc1CNC(=O)c1cc(=O)[nH]c2ccc(S(=O)(=O)N3CCCC3)cc12` it is “inactive”.
The same measure for `Cc1ccnc(N2CCCC(C(=O)Nc3cc(F)ccc3C)C2)n1` (stereo not given): “inactive”.
Regarding `Cc1cccc(/C(N)=N/OC(=O)c2ccccc2Cl)c1`, the Potency entry was “inactive”.
The entry for `O=C(CCN1C(=O)c2ccccc2C1=O)NNC(=O)c1ccc(Cl)cc1Cl` is “inactive”; for `O=C(O)CCn1c(O)c(C=C2N=c3ccccc3=N2)sc1=S` it is 18.4 µM (active).
With `COc1ccccc1CNC(=O)c1ccc(CS(=O)(=O)c2ccccc2)o1`, the Potency result was “inactive”.
The same measure for `O=C(Nc1cccnc1)c1ccc(Cl)cc1[N+](=O)[O-]`: “inactive”.
The same measure for `Clc1ccc(-n2nnnc2-c2cnc(-c3ccccn3)nc2-c2cccs2)cc1`: 5.17 µM (active).
The same measure for `CN(C)c1ccc(-n2cccc2/C=N/n2cnnc2)cc1`: “inactive”; for `Cc1cccc(CNS(=O)(=O)c2ccc(-c3cnc(C4CC4)o3)cc2)c1`: 16.4 µM (active); for `CC(=O)N1CCCc2cc(S(=O)(=O)N3CCC(C(=O)NC4CCCCC4)CC3)ccc21`: “inactive”.
Regarding `COCCNC(=O)c1cc(-c2cccc(Cl)c2)on1`, the Potency result was “inactive”.
The entry for `COC(=O)c1cc(NC(=O)CN2CCN(C(C)=O)CC2)cc(C(=O)OC)c1` is “inactive”; for `CCCc1cc(=O)n2[nH]c(SCc3ccccc3)nc2n1` it is “inactive”.
The same measure for `CCOc1cc(S(=O)(=O)NC2CC(C)(C)NC(C)(C)C2)ccc1F`: “inactive”; for `CSc1ncccc1C(=O)NC1CCCCCC1`: “inactive”.
The entry for `C=CCn1c(SCc2cc(C(=O)OC)c(C)o2)nnc1-c1ccncc1` is “inactive”.
Regarding `O=C(NCCS(=O)(=O)N1CCN(c2ccccc2)CC1)c1ccco1`, the Potency entry was “inactive”.
The entry for `Cc1cc(C)c(C#N)c(Nc2cccc(Br)c2)n1` is “inactive”; for `COCCNc1nc2nonc2nc1N(C)Cc1ccc(C)cc1` it is “inactive”.
As for `CCCCc1ccc(NC(=S)N2CCCC(CO)C2)cc1` (stereo not given), the Potency result is “inactive”.
The entry for `CCN(CC(=O)NCc1ccc(Cl)cc1)C(=O)c1c(C)noc1C` is “inactive”; for `CC(C)N(C)C(=O)CCc1nnc(CCc2c[nH]c3ccccc23)o1` it is “inactive”; for `O=C1N[C@H](Cc2c[nH]c3ccccc23)COC(=O)[C@H](Cc2ccc(F)cc2)C/C=C\C[C@H]1CC(=O)N(CCO)Cc1ccccc1` it is 16.4 µM (active).
The same measure for `Cc1ccc(CNC(=O)CCNS(=O)(=O)c2ccc(Br)s2)cc1`: “inactive”.
The entry for `Cc1cccc(C)c1NC(=O)CN(C)C(=O)CCC(=O)c1ccccc1` is “inactive”; for `CCN1C(=NCc2ccc(OC)cc2)N[C@@H](CCc2ccccc2)[C@H](C(=O)NCc2ccc(OC)cc2)[C@H]1C` it is 9.2 µM (active).
Turning to `COC(=O)C1=CN(Cc2ccc(OC)cc2)C=C(C(=O)OC)C1c1ccc(O)c(OC)c1`, the Potency entry was “inactive”.
In the case of `CC1=NN(C(=O)Cc2ccc(C)cc2)C(O)(c2cccnc2)C1` (stereo not given), the Potency result was “inactive”.
